Measured values as given in PubChem BioAssay (Tox21).
Results filed as inconclusive are left out. Entries that show only a call come without a potency. Calls of active or inactive are those of the source. The call rests on the fitted dose curve.

Biological target: Muscarinic acetylcholine receptor M1 (Homo sapiens) (UniProt P11229)
Sequence (P11229 whole entry, looked up): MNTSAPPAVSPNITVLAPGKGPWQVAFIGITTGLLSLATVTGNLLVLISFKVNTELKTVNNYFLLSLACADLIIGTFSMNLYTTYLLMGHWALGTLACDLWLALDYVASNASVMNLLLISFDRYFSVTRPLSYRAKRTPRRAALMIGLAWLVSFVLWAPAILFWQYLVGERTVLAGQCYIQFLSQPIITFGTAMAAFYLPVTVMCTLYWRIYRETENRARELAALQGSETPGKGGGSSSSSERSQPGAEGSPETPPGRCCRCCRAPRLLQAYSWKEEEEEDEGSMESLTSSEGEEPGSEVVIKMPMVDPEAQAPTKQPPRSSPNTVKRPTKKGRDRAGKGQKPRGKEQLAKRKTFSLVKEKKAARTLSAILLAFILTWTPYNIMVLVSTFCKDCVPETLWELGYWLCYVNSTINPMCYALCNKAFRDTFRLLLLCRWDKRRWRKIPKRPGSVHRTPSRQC
Test: Cholinergic receptor muscarinic 1 (CHRM1) small molecule antagonists, cell-based qHTS assay (AID 1963588); further: nearly all actives have a fitted effect of over 40% in size
Settings: CHRM1-CHO antagonist mode, calcium flux fluorescence; series mostly up to 61.5 µM
Method in brief: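 Compounds were tested at 15 concentrations in three independent runs. Dye-loaded CHRM1-CHO cells were exposed 5 min at room temperature before stimulation by acetylcholine added at 50nM. Intracellular calcium was read kinetically on FDSS for 3 min.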
In the case of `CCOC=C(C(=O)OCC)C(=O)OCC`, the Potency is reported as “inactive”. With `CCC(=O)OCc1ccccc1` the Potency was “inactive”. With `O=C1CC[C@H](C(=O)N2CCCCC2)N1` the Potency was “inactive”. With `C=C1CC/C=C(\C)CC[C@@H]2[C@@H]1CC2(C)C` the Potency was “inactive”. With `COc1cc(S(N)(=O)=O)cc(C(=O)O)c1OC` the Potency was “inactive”. For `C1COCCO1`, the Potency was “inactive”. For `CC/C=C/CCO`, the Potency was “inactive”. In the case of `CC(=O)N1CCN(c2ccc(O)cc2)CC1`, the Potency is reported as “inactive”. With `Cc1ncc(CO)c(CN)c1O` the Potency was “inactive”. For `CC(C)(C)c1ccc(CCC=O)cc1`, the Potency was “inactive”. With `CC1=C(O)C(=O)C(C)O1` (configuration not stated) the Potency was “inactive”. With `CCOC(=O)[C@H](CCc1ccccc1)N[C@@H](C)C(=O)N1C(=O)N(C)C[C@H]1C(=O)O` the Potency was “inactive”. In the case of `CCCCCCCCCCCCCCCCCC(=O)OCC(CC)CCCC` (configuration not stated), the Potency is reported as “inactive”. With `NC(=O)Cc1cccc2ccccc12` the Potency was “inactive”. With `Cc1cnccn1` the Potency was “inactive”. In the case of `O=Cc1ccc(Cl)cc1`, the Potency is reported as “inactive”. For `CCCCCCCCCCC`, the Potency was “inactive”. With `CCCCOC(=O)CCS` the Potency was “inactive”. With `COc1cc(C(=S)N2CCOCC2)cc(OC)c1OC` the Potency was “inactive”. With `CCCC(=O)Nc1ccc(O)c(C(C)=O)c1` the Potency was “inactive”. With `COc1cc2c(Nc3ccc(Br)cc3F)ncnc2cc1OCC1CCN(C)CC1` the Potency was “inactive”. With `CC(=O)c1ccc2c(c1)CCCC2` the Potency was “inactive”. In the case of `c1cnc2cc3c(cc2n1)C1CNCC3C1`, the Potency is reported as “inactive”. For `O=Cc1ccc([N+](=O)[O-])cc1`, the Potency was “inactive”. With `CCC(=O)O[C@@H]1C[C@H]2CC[C@]1(C)C2(C)C` the Potency was “inactive”. For `CCNc1nc(N)nc(Cl)n1`, the Potency was “inactive”. With `CN(C)CCCNCCC#N` the Potency was “inactive”. For `O=C1CCN(c2ccccc2)N1`, the Potency was “inactive”. With `O=C(O)c1ccc(OCCN2CCCCC2)cc1` the Potency was “inactive”. For `C=CC(C)(O)CC/C=C(/C)CCC=C(C)C` (configuration not stated), the Potency was “inactive”. In the case of `Cc1cc(CCC(=O)OCCOCCOCCOC(=O)CCc2cc(C)c(O)c(C(C)(C)C)c2)cc(C(C)(C)C)c1O`, the Potency is reported as “inactive”. With `C1CCCC1` the Potency was “inactive”. In the case of `NS(=O)(=O)c1ccccc1OC(F)(F)F`, the Potency is reported as “inactive”. For `Clc1ccc2c(c1)Nc1ccccc1S2`, the Potency was “inactive”. For `CC(C)(O)C(=O)c1ccc(OCCO)cc1`, the Potency was “inactive”. For `C[Si](C)(C)O[Si](C)(C)O[Si](C)(C)C`, the Potency was “inactive”. In the case of `[Cl][Nd]([Cl])[Cl]`, the Potency is reported as “inactive”. With `O=C(Cn1ccnc1[N+](=O)[O-])NCc1ccccc1` the Potency was “inactive”. In the case of `O=C(O)CC(=O)O`, the Potency is reported as “inactive”.

Biological target: Muscarinic acetylcholine receptor M1 (Homo sapiens) (UniProt P11229)
Test: Cholinergic receptor muscarinic 1 (CHRM1) small molecule agonists, cell-based qHTS assay (AID 1963589); further: nearly all actives have a fitted effect of over 35% in size
Settings: CHRM1-CHO cells, agonist mode, calcium flux fluorescence; series mostly up to 76.8 µM
Method in brief: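 qHTS, 15-point titration, 3 independent runs: compounds pin-transferred onto dye-loaded CHRM1-CHO cells (human M1), calcium fluorescence followed every second to detect agonism.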
With `CCOC=C(C(=O)OCC)C(=O)OCC` the Potency was “inactive”. In the case of `CCC(=O)OCc1ccccc1`, the Potency is reported as “inactive”. With `O=C1CC[C@H](C(=O)N2CCCCC2)N1` the Potency was “inactive”. In the case of `C=C1CC/C=C(\C)CC[C@@H]2[C@@H]1CC2(C)C`, the Potency is reported as “inactive”. In the case of `COc1cc(S(N)(=O)=O)cc(C(=O)O)c1OC`, the Potency is reported as “inactive”. For `C1COCCO1`, the Potency was “inactive”. For `CC/C=C/CCO`, the Potency was “inactive”. In the case of `CC(=O)N1CCN(c2ccc(O)cc2)CC1`, the Potency is reported as “inactive”. For `Cc1ncc(CO)c(CN)c1O`, the Potency was “inactive”. In the case of `CC(C)(C)c1ccc(CCC=O)cc1`, the Potency is reported as “inactive”. With `CC1=C(O)C(=O)C(C)O1` (configuration not stated) the Potency was “inactive”. With `CCOC(=O)[C@H](CCc1ccccc1)N[C@@H](C)C(=O)N1C(=O)N(C)C[C@H]1C(=O)O` the Potency was “inactive”. In the case of `CCCCCCCCCCCCCCCCCC(=O)OCC(CC)CCCC` (configuration not stated), the Potency is reported as “inactive”. With `NC(=O)Cc1cccc2ccccc12` the Potency was “inactive”. For `Cc1cnccn1`, the Potency was “inactive”. For `O=Cc1ccc(Cl)cc1`, the Potency was “inactive”. In the case of `CCCCCCCCCCC`, the Potency is reported as “inactive”. In the case of `CCCCOC(=O)CCS`, the Potency is reported as “inactive”. With `COc1cc(C(=S)N2CCOCC2)cc(OC)c1OC` the Potency was “inactive”. For `CCCC(=O)Nc1ccc(O)c(C(C)=O)c1`, the Potency was “inactive”. With `COc1cc2c(Nc3ccc(Br)cc3F)ncnc2cc1OCC1CCN(C)CC1` the Potency was “inactive”. In the case of `CC(=O)c1ccc2c(c1)CCCC2`, the Potency is reported as “inactive”. In the case of `c1cnc2cc3c(cc2n1)C1CNCC3C1`, the Potency is reported as “inactive”. For `O=Cc1ccc([N+](=O)[O-])cc1`, the Potency was “inactive”. For `CCC(=O)O[C@@H]1C[C@H]2CC[C@]1(C)C2(C)C`, the Potency was “inactive”. With `CCNc1nc(N)nc(Cl)n1` the Potency was “inactive”. With `CN(C)CCCNCCC#N` the Potency was “inactive”. In the case of `O=C1CCN(c2ccccc2)N1`, the Potency is reported as “inactive”. For `O=C(O)c1ccc(OCCN2CCCCC2)cc1`, the Potency was “inactive”. In the case of `C=CC(C)(O)CC/C=C(/C)CCC=C(C)C` (configuration not stated), the Potency is reported as “inactive”. For `Cc1cc(CCC(=O)OCCOCCOCCOC(=O)CCc2cc(C)c(O)c(C(C)(C)C)c2)cc(C(C)(C)C)c1O`, the Potency was “inactive”. In the case of `C1CCCC1`, the Potency is reported as “inactive”. In the case of `NS(=O)(=O)c1ccccc1OC(F)(F)F`, the Potency is reported as “inactive”. In the case of `Clc1ccc2c(c1)Nc1ccccc1S2`, the Potency is reported as “inactive”. In the case of `CC(C)(O)C(=O)c1ccc(OCCO)cc1`, the Potency is reported as “inactive”. With `C[Si](C)(C)O[Si](C)(C)O[Si](C)(C)C` the Potency was “inactive”. In the case of `[Cl][Nd]([Cl])[Cl]`, the Potency is reported as “inactive”. For `O=C(Cn1ccnc1[N+](=O)[O-])NCc1ccccc1`, the Potency was “inactive”. For `O=C(O)CC(=O)O`, the Potency was “inactive”.

Tested on: not listed separately
Test: cAMP Responsive Elements (CRE) small molecule agonists, cell-based qHTS assay (AID 1963590)
Settings: CRE-bla HEK293T, beta-lactamase FRET ratio, 3 h; series mostly up to 92.4 µM
Method in brief: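 Quantitative HTS for CRE agonists: HEK 293T CRE-bla cells, overnight plating, 3 h compound incubation at 37 C/5% CO2, then 2 h room-temperature LiveBLAzer B/G FRET substrate loading.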
In the case of `CCOC=C(C(=O)OCC)C(=O)OCC`, the Potency is reported as “inactive”. With `CCC(=O)OCc1ccccc1` the Potency was “inactive”. For `O=C1CC[C@H](C(=O)N2CCCCC2)N1`, the Potency was “inactive”. In the case of `C=C1CC/C=C(\C)CC[C@@H]2[C@@H]1CC2(C)C`, the Potency is reported as “inactive”. In the case of `COc1cc(S(N)(=O)=O)cc(C(=O)O)c1OC`, the Potency is reported as “inactive”. For `C1COCCO1`, the Potency was “inactive”. In the case of `CC/C=C/CCO`, the Potency is reported as “inactive”. With `CC(=O)N1CCN(c2ccc(O)cc2)CC1` the Potency was “inactive”. With `Cc1ncc(CO)c(CN)c1O` the Potency was “inactive”. With `CC(C)(C)c1ccc(CCC=O)cc1` the Potency was “inactive”. With `CC1=C(O)C(=O)C(C)O1` (configuration not stated) the Potency was “inactive”. With `CCOC(=O)[C@H](CCc1ccccc1)N[C@@H](C)C(=O)N1C(=O)N(C)C[C@H]1C(=O)O` the Potency was “inactive”. In the case of `CCCCCCCCCCCCCCCCCC(=O)OCC(CC)CCCC` (configuration not stated), the Potency is reported as “inactive”. In the case of `NC(=O)Cc1cccc2ccccc12`, the Potency is reported as “inactive”. In the case of `Cc1cnccn1`, the Potency is reported as “inactive”. For `O=Cc1ccc(Cl)cc1`, the Potency was “inactive”. For `CCCCCCCCCCC`, the Potency was “inactive”. With `CCCCOC(=O)CCS` the Potency was “inactive”. For `COc1cc(C(=S)N2CCOCC2)cc(OC)c1OC`, the Potency was “inactive”. In the case of `CCCC(=O)Nc1ccc(O)c(C(C)=O)c1`, the Potency is reported as “inactive”. For `COc1cc2c(Nc3ccc(Br)cc3F)ncnc2cc1OCC1CCN(C)CC1`, the Potency was “inactive”. In the case of `CC(=O)c1ccc2c(c1)CCCC2`, the Potency is reported as “inactive”. With `c1cnc2cc3c(cc2n1)C1CNCC3C1` the Potency was “inactive”. With `O=Cc1ccc([N+](=O)[O-])cc1` the Potency was “inactive”. For `CCC(=O)O[C@@H]1C[C@H]2CC[C@]1(C)C2(C)C`, the Potency was “inactive”. For `CCNc1nc(N)nc(Cl)n1`, the Potency was “inactive”. In the case of `CN(C)CCCNCCC#N`, the Potency is reported as “inactive”. With `O=C1CCN(c2ccccc2)N1` the Potency was “inactive”. For `O=C(O)c1ccc(OCCN2CCCCC2)cc1`, the Potency was “inactive”. For `C=CC(C)(O)CC/C=C(/C)CCC=C(C)C` (configuration not stated), the Potency was “inactive”. In the case of `Cc1cc(CCC(=O)OCCOCCOCCOC(=O)CCc2cc(C)c(O)c(C(C)(C)C)c2)cc(C(C)(C)C)c1O`, the Potency is reported as “inactive”. For `C1CCCC1`, the Potency was “inactive”. For `NS(=O)(=O)c1ccccc1OC(F)(F)F`, the Potency was “inactive”. For `Clc1ccc2c(c1)Nc1ccccc1S2`, the Potency was “inactive”. In the case of `CC(C)(O)C(=O)c1ccc(OCCO)cc1`, the Potency is reported as “inactive”. In the case of `C[Si](C)(C)O[Si](C)(C)O[Si](C)(C)C`, the Potency is reported as “inactive”. For `[Cl][Nd]([Cl])[Cl]`, the Potency was “inactive”. In the case of `O=C(Cn1ccnc1[N+](=O)[O-])NCc1ccccc1`, the Potency is reported as “inactive”. In the case of `O=C(O)CC(=O)O`, the Potency is reported as “inactive”.
